# Assay results from PubChem BioAssay AID2546 (National Center for Advancing Translational Sciences (NCATS), 2010).
# About 11,000 (3.5%) of roughly 310,000 compounds were called active. Another 8% or so got no clear call; they are omitted. The sample holds actives, similar compounds and a random draw of the others, so the mix is not that of the screen. A number with no mark means an inactive call. The call rests on the fitted dose curve; in most records, active means well fitted inhibition curve with a large enough effect; inconclusive means small, poorly fitted or top-dose-only effect, or effect the other way; inactive means flat fitted curve, though single readings scatter.
# Assay: VP16 counterscreen qHTS for inhibitors of ROR gamma transcriptional activity;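 further: Gal4-VP16 expression switched on by copper sulfate through the metallothionein promoter; nearly all actives have a fitted effect of over 50% in size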
# Details: Drosophila S2 Gal4-VP16 UAS-luciferase, luminescence, 20 h; series mostly up to 53.6 µM; activity, negative = inhibition: at the top concentration
# Description: NIH Molecular Libraries Probe Production Network [MLPCN]
# NIH Chemical Genomics Center [NCGC]
# Assay Provider: Dan Littman, New York University
# The retinoic acid-related orphan receptor (ROR) gamma is a transcription factor that has a central role in the differentiation of Th17 cells, a subset of T helper cells that secrete the inflammatory cytokines IL-17, IL-17F, and IL-22. Th17 cells have been implicated in graft versus host disease, autoimmune disease and asthma. ROR gamma is induced in naive T helper cells in the presence of TGF-beta combined with IL-6, IL-21, or IL-23, and thereafter directs the expression of the Th17 lineage cytokines. To identify nonspecific inhibitors, a Drosophila Schneider cell line was stably transfected with two vectors: a gene expressing a fusion of the Gal4 DNA binding domain and VP16 transactivation domain under the control of the metallothionine promoter and a Photinus luciferase reporter regulated by the Gal4 binding site enhancer, UAS. […] Small molecule inhibitors that inhibit components common to the RORgt and VP16 assays, such as the Gal4 DNA binding domain or the UAS luciferase reporter, will be active in both assays and thus scored as nonspecific.
# For screening, 600 cells in 4 uL/well were dispensed into white solid 1536-well plates (Grenier) using a solenoid-based dispenser. Following transfer of 23 nL compound or DMSO vehicle by a pin tool, the plates were incubated 1 hr at ambient temperature, and 1 uL/well copper sulfate (700 uM final concentration) was added. The plates were centrifuged 15 s at 1000 RPM and incubated 20 hr at ambient temperature. After addition of 1.5 uL Photinus luciferase detection reagent, the plates were incubated 10 min at ambient temperature and then read by a ViewLux (Perkin Elmer) to detect luminescence.
# On the % scale 0 is the no-effect control and ±100 the full control effect; potency means the concentration at half of the fitted maximal effect.
SMILES,"activity, negative = inhibition",Potency
C[n+]1ccc(C(=O)NCc2ccccc2)cc1,-9.88%,
Cc1ccc(NC(=S)NCCc2ccc(Cl)cc2)c(C)c1,,3.16 µM (active)
CC1(C)Cc2c(sc(NC(=O)C(=O)NCC3CCCO3)c2C(=O)O)CO1 (configuration not stated),9.69%,
Cc1cc(C(C)(C)C)n2nc(C)c(-c3ccccc3)c2n1,-4.74%,
CC(=O)c1cccc(NC(=O)CN2C(=O)c3cccnc3Oc3ccc(Cl)cc32)c1,8.7%,
Cc1ccc(Cn2c(C)c3cnn(CC(=O)NCc4ccccn4)c(=O)c3c2C)cc1,-20.9%,
Brc1ccccc1C1N=C(c2ccccc2)NO1 (configuration not stated),-7.34%,
O=C(COC(=O)c1cccs1)Nc1ccccc1Cl,14.2%,
O=c1[nH]c2cccnc2n1-c1ccc([N+](=O)[O-])cc1,-8.8%,
CCc1c(C)nc(SCC(=O)NC2CCCC2)[nH]c1=O,7.14%,
CC(C)Sc1nnc([C@H](Cc2ccccc2)NC(=O)OC(C)(C)C)o1,5.57%,
O=C(Nc1cccc(NC(=O)c2ccccc2[N+](=O)[O-])c1)c1ccccc1Cl,-0.237%,
CCOC(=O)c1c(NC(=S)Nc2ccccc2C)sc2c1CCC2,,5.62 µM (active)
O=C(NCCCO)c1cc2c([nH]c3ccccc32)c(-c2ccc(F)cc2)n1,-2.48%,
Cc1ccc(NC(=S)N(CCCN2CCC(C)CC2)Cc2ccco2)cc1,2.2%,
O=C(CCCn1c(=O)[nH]c2cc(Cl)ccc2c1=O)NCCN1CCN(c2ccccc2)CC1,-16.5%,
COc1cc(NC(=O)CSc2ccc(-c3cccnc3)nn2)cc(OC)c1,-0.546%,
Cn1c(=O)c2c(nc(OCc3cccnc3)n2Cc2ccccc2)n(C)c1=O,-0.554%,
CCNc1ncc2ncc(=O)n(CCc3ccccc3)c2n1,-14.9%,
Cc1ccc(C)c(OCc2cc(C(=O)N3CCN(c4cnccn4)CC3)no2)c1,2.89%,
Cc1ccc(Nc2ncnc3c2cnn3C)c(C)c1,-3.95%,
COc1ccccc1NC(=O)/C=C/C(=O)O,0.849%,

SMILES,"activity, negative = inhibition",Potency
COc1cc(/C(=C/c2ccccc2)c2ccccc2)c2c(c1)oc1ccccc12,18.4%,
Cc1ccc(-c2cc(C(=O)N/N=C/C=C/c3ccccc3)n[nH]2)o1,,20 µM (active)
COc1ccc(C(=O)Nc2cccnc2)cc1C(=O)Nc1cccnc1,-9.29%,
O=C(N/N=C/c1ccccn1)C12CC3CC(CC(C3)C1)C2,,20 µM (active)
O=C(CN(c1cc(C(F)(F)F)ccc1Cl)S(=O)(=O)c1ccccc1)NCc1cccnc1,-0.095%,
CC(=O)Nc1cccc(NC(=O)CSc2nccn2Cc2ccc(F)cc2)c1,-5.44%,
Cc1cccc(N(C)C(=O)CN2C(=O)COc3ccc(S(=O)(=O)N4CCCCCC4)cc32)c1,-1.84%,
O=C1/C(=C\c2cccnc2)CN(Cc2ccccc2)C/C1=C\c1cccnc1,,2 µM (active)
Cc1ccccc1-c1n[nH]c(=S)n1/N=C/c1ccc(-c2ccccc2Br)o1,-9.75%,
O=C(CSc1nc2ccccc2s1)Nc1ccc(C(=O)O)cc1,-0.471%,
COc1cccc(Cn2cc(/C=N/NC(=O)c3cc(O)cc(O)c3)c3ccccc32)c1,-2.82%,
COCCN1CCN(C(=O)c2cc(COc3ccc(F)cc3Cl)on2)CC1,-13.8%,
CC1CC(=O)Nc2ccccc2N1S(=O)(=O)c1cccs1 (configuration not stated),4.46%,
CCOc1ccc(NC(=O)[C@H](C)NC(=O)C2CC(=O)N(c3ccc(OC)cc3)C2)cc1 (some centres not stated),-0.627%,
O=C1C2C(c3ccccc3)CC=CC2C(c2ccoc2)N1Cc1ccccc1 (configuration not stated),-2.18%,
NC(N)=Nc1nc(-c2ccccc2)c2cc(Cl)ccc2n1,-4.6%,
CCOc1ccc(C)cc1S(=O)(=O)NC1CCCCCC1,23.3%,
COc1ccc(C2CC(c3ccc([N+](=O)[O-])cc3)=NN2C(C)=O)cc1 (configuration not stated),-8.56%,
CC(C)=N/N=C1/NC(=O)C(Cc2ccccc2)S1 (configuration not stated),,2.82 µM (active)
Cc1cccc(C)c1NC(=O)N1CC(C)OC(C)C1 (configuration not stated),-3.53%,
CC(=O)Nc1ccc(S(=O)(=O)NC2Cc3ccccc3C2)cc1,4.49%,
CC(Oc1cccc(Cl)c1)C(=O)NC1CC(C)(C)NC(C)(C)C1 (configuration not stated),-0.763%,

SMILES,"activity, negative = inhibition",Potency
O=c1c2ccccc2nc(N/N=C/c2ccccc2)n1O,-13.5%,
CCN(CC)CCCNC(=O)COc1ccc2oc3c(c2c1)CCCC3,3.68%,
Cc1ccc2nc(-c3ccc(NC(=O)c4cccnc4)cc3)oc2c1,,1.26 µM (active)
CC(C)OCCCNc1ncnc2c1[nH]c1ccc(F)cc12,,2.82 µM (active)
O=C(Nc1ccc2cn[nH]c2c1)c1ccc(S(=O)(=O)N2CCOCC2)cc1,0.801%,
Cc1cc2ccccc2n1CCC(=O)O,4.81%,
O=C(O)CCn1c(Cc2ccccc2)nc2ccccc21,-6.39%,
COc1ccc(C(=O)NC2CCN(C(=S)NCCc3ccccc3)CC2)cc1,6%,
O=C(c1ccco1)N(Cc1nc2ccccc2c(=O)[nH]1)C1CCCC1,,8.91 µM (active)
CC(c1ccccn1)N(C)C(=O)c1ccc2nc(Cc3cccc(Cl)c3)oc2c1 (configuration not stated),8.69%,
COc1ccc(C(=O)NC(=S)NC2CCCCC2)cc1,,6.31 µM (active)
O=C(O)c1ccccc1C(=O)Nc1nc(-c2ccccc2)cs1,0.0927%,
c1ccc2c(Nc3ccncc3)nc(-c3ccc4c(c3)OCO4)nc2c1,,17.8 µM (active)
CCOC(=O)c1c(-c2ccccc2)oc2ccc(OCC(N)=O)cc12,-2.89%,
COc1ccc2cc(C(=O)C3CCCN(C(=O)c4sc(C)nc4C)C3)ccc2c1 (configuration not stated),-3.81%,
COc1ccccc1CCNC(=O)c1c(C)nn(CC(C)C)c1Cl,22.8%,
O=C(CCCCCNC(=O)c1ccccc1)N/N=C/c1ccccc1,-1.19%,
C=CC(=O)c1ccc2ccccc2c1,,0.708 µM (active)
CCOc1ccccc1-c1cc(C(=O)N/N=C(\C)c2cccnc2)c2ccccc2n1,-21%,
OC(c1nc2ccc(F)cc2[nH]1)C(O)c1nc2ccc(F)cc2[nH]1 (configuration not stated),-3.31%,
COc1cccc(-c2cc(C(=O)N/N=C/c3ccc(OC)c(COC(C)=O)c3)c3ccccc3n2)c1,0.568%,
COc1ccc(/C=N/NC(=O)C2CC2)c(OC)c1OC,-0.0485%,

SMILES,"activity, negative = inhibition",Potency
COc1ccc(C(=O)NNC(=S)NC(=O)c2ccccc2[N+](=O)[O-])cc1,-2.15%,
COc1ccc(OCC(=O)NNC(=O)c2ccc(-c3ccccc3)cc2)cc1,-1.67%,
O=C(/C=C/c1ccc(Cl)cc1)NCCCn1ccnc1,9.13%,
Cc1nc2ccccc2c(=O)n1Cc1ccc([N+](=O)[O-])cc1,-12.2%,
C[C@H](NC(=O)OC(C)(C)C)c1nnc(SCC(N)=O)o1,8.92%,
COC(=O)c1ccc(CSc2ccc3nnc(-c4ccccc4)n3n2)o1,,20 µM (active)
O=[N+]([O-])c1ccc2nc(-c3ccccn3)[nH]c2c1,,6.31 µM (active)
CCOC(=O)C1CCN(C(=O)COc2cccc3ccccc23)CC1,8.47%,
Cc1ccc(NS(=O)(=O)c2ccc(C)c(NC(=O)COc3ccc4ccccc4c3)c2)c(C)c1,-3.61%,
COC(=O)Cc1ccc(NC(=S)NCc2ccco2)cc1,-2.3%,
CN(c1ccccc1)S(=O)(=O)c1cc(C(=O)OCC(=O)N2CCN(C(=O)c3ccco3)CC2)ccc1Cl,7.37%,
CN(C(=O)c1ccccc1)c1nccnc1C#N,6.12%,
CCOC(=O)c1c(C)[nH]c(C(=O)NCc2ccccc2OC)c1C,-2.66%,
COc1ccc(S(=O)(=O)Nc2ccc(O)c(Sc3nc4ccccc4s3)c2)cc1,-20.8%,
CN(C(=O)CN1C(=O)/C(=C/c2ccc(Cl)cc2)SC1=S)C1CCS(=O)(=O)C1 (configuration not stated),12.8%,
O=C(O)COc1ccc(-c2nccc(-c3cccs3)n2)cc1,,15.8 µM (active)
Cc1cccc(Nc2nc(-c3ccccc3)cs2)n1,,17.8 µM (active)
CCc1ccc(C(=O)NN=C2CCCCCC2)s1,-2.72%,
Oc1ccc(/C=N/NC2=NCCCCC2)c(O)c1,-17.7%,
C/C(=N\c1nc2ccccc2n1C)c1cc(Cl)ccc1O,-2.88%,
CCN1/C(=C/C(=S)Nc2ccccc2)Sc2ccccc21,,12.6 µM (active)
COc1ccc(/C=N/NC(=O)Nc2ccc3nsnc3c2)c(OC)c1,-18.8%,

SMILES,"activity, negative = inhibition",Potency
Cc1ccc2nc(N(CCN(C)C)C(=O)C3=COCCO3)sc2c1,19.1%,
CC(=O)Nc1cccc(C(=O)Nc2nc(C)cs2)c1,-5.52%,
Cc1cc(=O)[nH]c(Nc2cccc(Br)c2)n1,-6.76%,
CCOc1ccc(CN(C)C(=O)c2ccc(=O)[nH]c2)cc1,8.5%,
OC(CNCCc1ccc(Cl)cc1Cl)COc1ccccc1 (configuration not stated),-1.98%,
Cn1cc(/C=C/c2nc3ccccc3c(=O)n2-c2cccc([N+](=O)[O-])c2)c2ccccc21,-2.78%,
Cc1nc(NNC(=O)c2ccccc2)cc(-c2ccccc2)n1,-19.6%,
CC1CCCC(C)N1C(=O)CSc1nnnn1C1CCCC1 (configuration not stated),9.98%,
COc1ccccc1CN(C)C(=O)c1cc2ccccc2o1,23.3%,
Cc1cc(C)n(CCNS(=O)(=O)c2ccc(Cl)cc2)n1,-13.8%,
Cc1c(NC(=S)NCc2ccc(F)cc2)cccc1[N+](=O)[O-],,15.8 µM (active)
COc1cc([C@H](Cc2ccccc2)NC(C)=O)oc(=O)c1,,11.2 µM (active)
COc1cc(NS(=O)(=O)c2ccc(NC(=S)NC(=O)c3ccccc3)cc2)nc(OC)n1,10.4%,
COc1cccc(/C=C2\C=C(c3ccc(C)cc3)OC2=O)c1OC(C)=O,-6.1%,
COC(=O)c1ccc(N2CCOCC2)c(NC(=O)c2ccc(Br)o2)c1,-9.5%,
CC(=O)c1ccc(Oc2cc(C)nc(-n3nc(C)cc3C)n2)cc1,,6.31 µM (active)
CC(=O)/C(=N\Nc1ccc(Cl)cc1Cl)Sc1cccc2cccnc12,,5.01 µM (active)
CN(c1ccccc1)S(=O)(=O)c1ccc(Cl)c(C(=O)NCCc2c[nH]c3ccccc23)c1,-1.77%,
CCc1nnc(NC(=O)C2CCCN2S(=O)(=O)c2ccccc2)s1 (configuration not stated),6.92%,
